This note sets out measurements from PubChem BioAssay (NCI).

Compounds without any hit were thinned out: in the full panel of roughly 83,000, 20% have a hit.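 Each cell line was grown in a 96-well plate and treated with one concentration of compound for 48 hours. Values below 10 were considered active.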 Activity calls are given as the source filed them.

The test system of one assay is NCI/ADR-RES ovarian. Put plainly: NCI-60 one-dose screen, 48 h (100 = growth as untreated, 0 = no growth, -100 = all killed). To be noted: 10 µM unless noted.
On to `CCC1C(=O)COC1=O` (stereo not given), for which the growth is 87.9% (inactive). Take `C=C(C)[C@@H]1CC[C@]2(C)[C@H](CC=C3[C@@H]4CC(C)(C)CC[C@]4(C(=O)OC)CC[C@]32C)[C@@]1(C)CC/C(N)=N/O`: the growth is -24.5% (active). On to `O=C(/C=C/c1cccc2ccccc12)Nc1ncc(Cc2ccccc2)s1`, for which the growth was -8.05% (active). On the same count and under the same terms, to `N#Cc1c(-c2ccc(O)cc2)c2c(N)nn(-c3ccccc3)c2[nH]c1=O` belongs 102% (inactive); to `COc1ccc(-c2c(-c3nc4ccc(N5CCOCC5)cc4[nH]3)[nH]c(C)c2C(C)=O)cc1`, 38.7% (inactive); to `c1ccc(-c2nc(Nc3ccc(-c4nc5ccccc5[nH]4)cc3)nc(N3CCOCC3)n2)cc1`, -60.8% (active). Same read-out and setting: to `Cc1cc2nc3c4cc(Cl)ccc4n(CCN(C)C)c3nc2cc1C` belongs 13.6% (inactive). For the compound `Cc1cc(N2CCOCC2)nc(N(CCCNc2ccnc3cc(Cl)ccc23)Cc2ccco2)n1`, the growth was 12.1% (inactive). For `Cc1cc(N(CCNc2ccnc3cc(Cl)ccc23)Cc2ccco2)nc(Cl)n1`, the growth was -4.64% (active). Regarding `COc1ccc(/C=C/C(=O)NCCO)cc1`, the growth is 104% (inactive).

With `O=C1NC(c2ccc(Cl)c(Cl)c2)=C/C1=C\c1ccccc1`, the growth was 83.7% (inactive). Still for that read-out and setting: next, `N#C/C(=C\c1ccc(-c2ccccc2)o1)c1nc(-c2ccco2)cs1`: 95.5% (inactive). For `C=C1C(=O)O[C@H]2[C@H]1CC/C(COC(=O)NCc1c[nH]c3ccccc13)=C\CC[C@@]1(C)O[C@@H]21`, the growth is 78.8% (inactive). For `Cn1cc(-c2csc(-c3cn(CCN)c4ccccc34)n2)c2cccnc21`, the growth was 44.1% (inactive). With `C=C(C)[C@@H]1CC[C@]2(C)[C@H](CC[C@@H]3[C@H]4[C@H]5OC[C@@]4(CCC5(C)C)CC[C@]32C)[C@@]1(C)CCCN`, the growth was 73.8% (inactive). Regarding `CC[C@]12C=CCN3CC[C@@]4(c5cc([C@H]6CCC(=O)N6)c(OC)cc5N(C)[C@H]4[C@@](O)(C(=O)OC)[C@@H]1OC(C)=O)[C@@H]32`, the growth was 107% [2.5 µM] (inactive). `COc1cc2c(cc1-c1c(C)noc1C)ncc1nc(C3CCCCC3)n([C@@H](C)COC(F)F)c12`: the growth is 37% (inactive). With `COc1ccc(/C=C(\C#N)c2cc3ccccc3n2S(C)(=O)=O)cc1`, the growth was 60.1% (inactive).

With `CCc1cccc(CC)c1NC(=O)c1sc2nc3c(cc2c1N)CCCC3`, the growth was 45.3% (inactive). For `O=C1CCC/C=C\C[C@H]2C=C(Cl)C(=O)/C2=C/C[C@H](CCCCC(F)(F)F)OC(=O)CCC/C=C\C[C@H]2C=C(Cl)C(=O)/C2=C/C[C@H](CCCCC(F)(F)F)O1`, the growth was 12.5% [7.5 µM] (inactive).

Turning to `COc1cc(-c2cc3ncccc3c3nc(N)c4cccnc4c23)cc(OC)c1OC`, the growth is 10.5% (inactive). `COC(=O)[C@]12CC[C@@H](C)[C@H](C)[C@@H]1C1=CC[C@@H]3[C@@]4(C)C[C@@H](OC(C)=O)[C@H](O)[C@@](C)(CO)[C@@H]4[C@H](O)C[C@@]3(C)[C@]1(C)CC2`: the growth was -67.6% (active). Consider `Cc1ccc(N(CC(=O)Nc2ccc(S(=O)(=O)NC3CCN(C)CC3)cc2)S(=O)(=O)c2ccc(Cl)cc2)cc1`, for which the growth was 98.6% (inactive).

As for `N#CC1=C(N)Oc2ccc3ccccc3c2C1c1ccccc1` (stereo not given), the growth is 8.41% (active). Consider `COc1ccc(C(=O)/C=C/c2cc(-c3cc(OC)c(OC)c(OC)c3)n[nH]2)cc1OC`, for which the growth was 15% (inactive). In the case of `Cn1c(/C(C#N)=C/c2ccc3ccccc3c2)cc2ccccc21`, the growth is -18.4% (active). The same measure, in the same setting: to `CCN(CC)c1ccc(/C=C/c2cc(C)c3ccccc3n2)cc1` belongs 15.9% (inactive).

In a further assay the test system is T-47D breast. Described as above. To be noted: 10 µM unless noted.
Consider `COc1cccc(-c2nn(-c3ccccc3)cc2-c2ccnc(NCCCN)c2)c1`, for which the growth was 59.1% (inactive). For the compound `Cn1cnc2c1c(=O)n(CCC(=O)Nc1ccc(F)cc1)c(=O)n2C`, the growth is 89.7% (inactive).

As for `C=C(C)[C@@H]1CC[C@]2(C=O)CC[C@]3(C)[C@H](CC[C@@H]4[C@@]5(C)C/C(=C/c6cccnc6)C(=O)C(C)(C)[C@@H]5CC[C@]43C)[C@@H]12`, the growth was 31.9% (inactive).

`CN(C)c1cccc2[nH]c(-c3[nH]ncc3Nc3ccnc(N)n3)nc12`: the growth was -18.3% (active). Still for that read-out and setting: next, `O=Cc1nc2ccccc2[nH]1`: 91.9% (inactive); `COc1cc2nc(Cl)nc(Nc3cccc(C(=O)/C=C/c4ccc(Br)cc4)c3)c2cc1OC`: 72.4% (inactive); `CC[C@H](CC[C@@H](C)[C@H]1CC[C@H]2[C@@H]3/C(=C/c4cccnc4)C(=O)C4=CC(=O)CC[C@]4(C)[C@H]3CC[C@]12C)C(C)C`: 47.7% (inactive). As for `C=C(C)[C@@H]1CC[C@]2(c3nnc(-c4ccncc4)o3)CC[C@]3(C)[C@H](CC[C@@H]4[C@@]5(C)CCC(=O)NC(C)(C)[C@@H]5CC[C@]43C)[C@@H]12`, the growth is 100% (inactive). As to `COc1cc(NC(C)CN(CC(C)C)C(C)C)c2ncccc2c1` (stereo not given), the growth was 31% (inactive).

Turning to `Nc1c2c(nc3ccc(Cl)cc13)CC(c1ccccc1)CC2=O` (stereo not given), the growth was 54.1% (inactive).

On to `COC(=O)[C@]12CC[C@@H](C)[C@H](C)[C@@H]1C1=CC[C@@H]3[C@@]4(C)C[C@@H](O)[C@H](O)[C@@](C)(CO)C4=CC[C@@]3(C)[C@]1(C)CC2`, for which the growth is -26.5% (active). As for `CCC1C(=O)COC1=O` (stereo not given), the growth is 71.6% (inactive).

As for `C=C(C)[C@@H]1CC[C@]2(C)[C@H](CC=C3[C@@H]4CC(C)(C)CC[C@]4(C(=O)OC)CC[C@]32C)[C@@]1(C)CC/C(N)=N/O`, the growth is 6.99% (active). On to `O=C(/C=C/c1cccc2ccccc12)Nc1ncc(Cc2ccccc2)s1`, for which the growth is 16% (inactive). `N#Cc1c(-c2ccc(O)cc2)c2c(N)nn(-c3ccccc3)c2[nH]c1=O`: the growth is 112% (inactive). On to `COc1ccc(-c2c(-c3nc4ccc(N5CCOCC5)cc4[nH]3)[nH]c(C)c2C(C)=O)cc1`, for which the growth was 27.3% (inactive). For `c1ccc(-c2nc(Nc3ccc(-c4nc5ccccc5[nH]4)cc3)nc(N3CCOCC3)n2)cc1`, the growth was -62.3% (active). On to `Cc1cc2nc3c4cc(Cl)ccc4n(CCN(C)C)c3nc2cc1C`, for which the growth is 30.5% (inactive).

As to `Cc1cc(N2CCOCC2)nc(N(CCCNc2ccnc3cc(Cl)ccc23)Cc2ccco2)n1`, the growth is 35.3% (inactive). `Cc1cc(N(CCNc2ccnc3cc(Cl)ccc23)Cc2ccco2)nc(Cl)n1`: the growth was -69.1% (active). For the compound `COc1ccc(/C=C/C(=O)NCCO)cc1`, the growth was 89.8% (inactive). For `O=C1NC(c2ccc(Cl)c(Cl)c2)=C/C1=C\c1ccccc1`, the growth is 12.5% (inactive).

On to `N#C/C(=C\c1ccc(-c2ccccc2)o1)c1nc(-c2ccco2)cs1`, for which the growth is -26% (active). The same measure, in the same setting: to `C=C1C(=O)O[C@H]2[C@H]1CC/C(COC(=O)NCc1c[nH]c3ccccc13)=C\CC[C@@]1(C)O[C@@H]21` belongs 37.8% (inactive); to `Cn1cc(-c2csc(-c3cn(CCN)c4ccccc34)n2)c2cccnc21`, 20% (inactive); to `C=C(C)[C@@H]1CC[C@]2(C)[C@H](CC[C@@H]3[C@H]4[C@H]5OC[C@@]4(CCC5(C)C)CC[C@]32C)[C@@]1(C)CCCN`, 23% (inactive). Regarding `CC[C@]12C=CCN3CC[C@@]4(c5cc([C@H]6CCC(=O)N6)c(OC)cc5N(C)[C@H]4[C@@](O)(C(=O)OC)[C@@H]1OC(C)=O)[C@@H]32`, the growth is 96.3% [2.5 µM] (inactive). Regarding `COc1cc2c(cc1-c1c(C)noc1C)ncc1nc(C3CCCCC3)n([C@@H](C)COC(F)F)c12`, the growth is 25% (inactive).

Turning to `COc1ccc(/C=C(\C#N)c2cc3ccccc3n2S(C)(=O)=O)cc1`, the growth was 96.2% (inactive). For the compound `CCc1cccc(CC)c1NC(=O)c1sc2nc3c(cc2c1N)CCCC3`, the growth is 64.3% (inactive).

For `O=C1CCC/C=C\C[C@H]2C=C(Cl)C(=O)/C2=C/C[C@H](CCCCC(F)(F)F)OC(=O)CCC/C=C\C[C@H]2C=C(Cl)C(=O)/C2=C/C[C@H](CCCCC(F)(F)F)O1`, the growth was -7.29% [7.5 µM] (active). Consider `COc1cc(-c2cc3ncccc3c3nc(N)c4cccnc4c23)cc(OC)c1OC`, for which the growth was 35% (inactive). For the compound `COC(=O)[C@]12CC[C@@H](C)[C@H](C)[C@@H]1C1=CC[C@@H]3[C@@]4(C)C[C@@H](OC(C)=O)[C@H](O)[C@@](C)(CO)[C@@H]4[C@H](O)C[C@@]3(C)[C@]1(C)CC2`, the growth was -66.9% (active). For the compound `Cc1ccc(N(CC(=O)Nc2ccc(S(=O)(=O)NC3CCN(C)CC3)cc2)S(=O)(=O)c2ccc(Cl)cc2)cc1`, the growth was 58.4% (inactive).

With `N#CC1=C(N)Oc2ccc3ccccc3c2C1c1ccccc1` (stereo not given), the growth was 40.8% (inactive). Still for that read-out and setting: next, `COc1ccc(C(=O)/C=C/c2cc(-c3cc(OC)c(OC)c(OC)c3)n[nH]2)cc1OC`: -2.5% (active); `Cn1c(/C(C#N)=C/c2ccc3ccccc3c2)cc2ccccc21`: 73.4% (inactive); `CCN(CC)c1ccc(/C=C/c2cc(C)c3ccccc3n2)cc1`: 44% (inactive).
